Screens (PubChem BioAssay)
hERG WT inh – KCNH2 (human, wildtype) channel inhibition; Q12809; U2OS, BacMam KCNH2, thallium flux FluxOr; stronger effect = lower value; activity change, % at 1.84 µM; 340,000 tested, 0.37% active; AID 720551;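 active = maximum activity change below -70%; inconclusive = maximum activity change between -70% and -50%; inactive = maximum activity change above -50%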; also: % is scaled to controls: 0 for no effect and ±100 for the full control effect
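U2OS cells transduced with wild-type KCNH2 virus are loaded with FluxOr dye for 45 min, and thallium flux is measured in kinetic reads before and after stimulation buffer. Rate constants are normalized to DMSO controls.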
PLK1 PBD block – PLK1 (human) polo-box domain binding inhibition. Plk1 PBD binding of FITC phosphopeptide, fluorescence polarization. AID 720504. P53350. 360,000 tested, 2.8% active. Potency, µM, for inactives: max response, negative = inhibition, most hits filed as inhibitors; also: potency is read from the fitted curve at half-maximal effect; series mostly up to about 57 µM; % is scaled to controls: 0 for no effect and ±100 for the full control effect; nearly all actives have a fitted effect of over 65% in size
CBFb-RUNX1 inh – blocks binding between human CBF-beta and RUNX1 | Q01196+Q13951 | AlphaScreen CBFb-His/RUNX1-biotin binding, biochemical | Potency, µM (top dose mostly 59.8 µM), without a hit: at the highest dose activity, negative = inhibition, hits mostly inhibitors | 230,000 tested, under 10 active | AID 1477; also: % of control where 0% means no effect
Target sequence (Q01196 whole entry, looked up): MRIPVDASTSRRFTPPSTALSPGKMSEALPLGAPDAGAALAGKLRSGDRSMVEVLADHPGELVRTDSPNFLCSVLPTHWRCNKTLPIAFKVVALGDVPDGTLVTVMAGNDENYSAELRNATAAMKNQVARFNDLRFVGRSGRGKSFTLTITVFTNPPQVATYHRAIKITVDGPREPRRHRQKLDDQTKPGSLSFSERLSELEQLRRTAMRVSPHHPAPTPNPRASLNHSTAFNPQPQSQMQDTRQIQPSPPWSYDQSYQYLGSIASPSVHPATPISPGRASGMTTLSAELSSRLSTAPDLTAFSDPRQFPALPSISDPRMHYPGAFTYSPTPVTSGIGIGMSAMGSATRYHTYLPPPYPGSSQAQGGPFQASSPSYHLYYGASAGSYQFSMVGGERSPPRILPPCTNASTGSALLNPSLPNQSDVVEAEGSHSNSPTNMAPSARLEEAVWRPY
Target sequence (Q13951 whole entry, looked up): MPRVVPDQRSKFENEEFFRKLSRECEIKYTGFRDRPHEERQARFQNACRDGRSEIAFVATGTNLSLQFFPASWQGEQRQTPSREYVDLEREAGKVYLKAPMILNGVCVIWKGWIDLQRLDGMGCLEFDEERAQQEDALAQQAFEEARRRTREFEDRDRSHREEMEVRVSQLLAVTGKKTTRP
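Read-out: AlphaScreen. Format: His-CBF-beta with biotinylated RUNX1 (30 nM each) preincubated 20 min, compound 15 min, Ni-chelate plus streptavidin beads 90 min; room temperature throughout.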
KCNH2 3.1 inh – inhibitors of human KCNH2 3.1 potassium channel isoform. activity change, % (tested at about 1.8 µM). 340,000 tested, 0.95% active. U2OS KCNH2 3.1, thallium flux FluxOr; stronger effect = lower value;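 active = maximum activity change below -70%; inconclusive = maximum activity change from -70% to -50%; inactive = maximum activity change above -50%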;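 also: thallium influx rate constant from kinetic fluorescence after stimulation buffer; % is scaled to controls: 0 for no effect and ±100 for the full control effect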
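Thallium flux read-out: FluxOr dye with Red40 quencher in HBSS/HEPES, 45 min at RT. Rate constants from kinetic reads were normalized to positive and negative DMSO controls. Cells: U2OS virally expressing the 3.1 isoform.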
VDR inh – inhibitors of human vitamin D receptor; P11473; 400,000 tested, 0.93% active; VDR-SRC2-3 peptide fluorescence polarization, 2 h; Potency, µM, for inactives: max response, negative = inhibition, most hits filed as inhibitors; also: potency is read from the fitted curve at half-maximal effect; % is scaled to controls: 0 for no effect and ±100 for the full control effect
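Fluorescence polarization assay of small-molecule disruption of VDR binding to coregulator peptide SRC2-3. Compounds and controls pin-transferred, then read after 2 h incubation at ambient room temperature.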
MBNL1-CUG inh – MBNL1-poly(CUG) RNA binding inhibition. Q9NR56. TR-FRET MBNL1-His/biotin-(CUG)12 binding, 665/545 ratio. Potency, µM (titrated, usually from 57.5 µM), inactives show at the highest dose activity change, negative = inhibition, usual class: inhibitors. 280,000 tested, 0.036% active; active = well fitted inhibition curve with a large enough effect in the signal ratio, with a control signal flat, not every such curve was filed as active; inconclusive = small, poorly fitted or top-dose-only effect, or effect the other way, or a change in a side signal; inactive = no such curve, though single readings can be large or run the other way; the % refers to the signal ratio; also: potency is read from the fitted curve at half-maximal effect; % is scaled to controls: 0 for no effect and ±100 for the full control effect
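Inhibition of protein-RNA binding appears as loss of TR-FRET between terbium anti-His antibody on MBNL1-His and streptavidin-XL665 on biotin-(CUG)12. Activity is normalized to buffer-only and uninhibited-complex controls.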
The depositor's hits bear a star; i = inactive; u = inconclusive; x = not tested or not shown; ! = not active in a repeat. Compounds with a hit are over-represented: about 3.8% of the library has one in this group of screens. Unless noted, calls follow the shape of the dose curve; as a rule, active = well fitted curve in the direction sought with a large enough effect; inconclusive = small, poorly fitted or top-dose-only effect, or another doubt; inactive = no such curve, though single readings can be large; an effect the other way counts as inactive or inconclusive.

SMILES | hERG WT inh | PLK1 PBD block | CBFb-RUNX1 inh | KCNH2 3.1 inh | VDR inh | MBNL1-CUG inh
COc1cc(NC(=O)CCc2c(C)nn(-c3ccc(N4CCCCC4)nn3)c2C)cc(OC)c1OC | x | x | x | x | 7.3% | x
CCN(CC)S(=O)(=O)c1ccc2c(c1)N(CC(=O)Nc1ccc(OC)cc1)C(=O)CS2 | x | x | x | x | -8.1% | x
COc1cc(/C=c2\sc3nc(=O)c(-c4ccccc4)nn3c2=O)ccc1OCCC(C)C | 2.9 | u | 3.4% | 4.9 | -27.3% | -5.6%
CCCCCCC(=O)OCC(=O)c1ccc2c(c1)NC(=O)CO2 | 9.5 | 9.47µM* | -1.5% | -16.1 | -5.4% | 19.1%
CS(=O)(=O)Nc1cccc(-c2ccc3ncnc(N4CCOCC4)c3c2)c1 | x | x | x | x | 44.7µM* | x
CCN(CC)c1nc(N)c2c(N)n(-c3ccccc3C)c(=S)c(C#N)c2c1C#N | 3.4 | 26.7µM* | 1.6% | -1.7 | u | -2.3%
c1ccc(CNc2nc(N3CCN(Cc4ccccc4)CC3)nc3ccccc23)cc1 | -42.5 | -10.8% | -0.9% | -104.4* | 2.3% | -9.3%
COc1ccc(NCc2cc3cc4c(cc3n(CC(=O)Nc3ccccc3)c2=O)OCO4)cc1 | x | x | x | x | 3.2% | x
COc1ccc(C(=O)C2CCCN(Cc3cccn3-c3nccs3)C2)cc1F (centres undefined) | -103.1* | -0.4% | 0.0% | -116.7* | 12.6% | -12.6%
O=C(Nc1cccc(Cl)c1)OCCOC(=O)Nc1cccc(Cl)c1 | 3.6 | -1.0% | x | 13.7 | 2.3% | x
O=C(NC1CCCCC1)Oc1cccc2ccccc12 | -0.3 | 23.8µM* | 4.3% | 4.5 | -16.7% | -3.2%
CN(C(=O)CN1C(=O)S/C(=C\c2ccc(F)cc2)C1=O)C1CCS(=O)(=O)C1 (centres undefined) | -9.6 | -15.0% | x | 1.2 | -5.3% | u
Cc1cccc(NC(=O)CCn2nc(-c3ccccc3)c3ccccc3c2=O)c1 | x | x | x | x | 3.5% | x
Cc1ccc2nc(Cl)c(C3CC(c4cccs4)=NN3C(=O)CCCC(=O)O)cc2c1 (centres undefined) | i | -13.6% | -11.5% | -9.6 | 4.1% | x
Cc1cc2nc(-c3cccc(NC(=O)COc4ccc(Cl)c(C)c4)c3)oc2cc1C | x | x | x | x | -18.7% | x
CCOC(=O)c1c(-c2ccc(C)cc2)csc1NC(=O)c1cc(=O)c2cc(Cl)ccc2o1 | x | x | x | x | -0.1% | x
CCCn1c(SCC(=O)c2ccc(CC)cc2)n[nH]c1=O | 27.1 | 8.44µM* | 1.2% | 22.5 | -25.5% | -3.2%
CCOC(=O)[C@]12Cc3c(cc(OC)c(OC)c3OC)[C@H]1N(Cc1ccccc1)C(=O)c1cc(OC)ccc12 | x | 7.52µM* | x | x | x | x
COc1ccc(C2(CNC(=O)C(=O)Nc3ccc(F)cc3)CCCC2)cc1OC | x | x | x | x | -6.4% | x
COc1ccc2cc1Oc1ccc(cc1)CC1c3c(cc4c(c3Oc3cc5c(cc3OC)CCN(C)C5C2)OCO4)CCN1C (centres undefined) | x | x | -2.3% | x | 9.9% | x
Cc1ccc(C2C(C#N)=C(N)Oc3n[nH]c(-c4ccccc4)c32)o1 (centres undefined) | -10.4 | 3.36µM* | -6.3% | -1.8 | 25.1µM* | 7.8%
COc1ccccc1C(=O)Nc1ccnn1C1CCN(C/C=C/c2ccc(F)cc2)CC1 | -123.0* | 2.7% | x | -103.7* | 0.1% | -0.3%
O=C(Nc1ccc(Cl)cc1F)c1cc(S(=O)(=O)NCc2ccc3c(c2)OCO3)ccc1F | x | x | x | x | 8.1% | x
CC(C)c1ccc(NC2CCCN(C(=O)c3cc(C(C)C)nc(N)n3)C2)cc1 (centres undefined) | -1.8 | 26.7µM* | x | 9.0 | -11.3% | 4.5%
CC(C)/C=C1\CC/C(=C\c2ccc(N(C)C)cc2)C1=O | -34.4 | 32.2% | 9.3% | -79.4* | -6.1% | 0.0%
SMILES | hERG WT inh | PLK1 PBD block | CBFb-RUNX1 inh | KCNH2 3.1 inh | VDR inh | MBNL1-CUG inh
O=C(Cn1cc(COc2ccccc2C(F)(F)F)nn1)c1ccc(O)cc1 | -6.5 | 21.2µM* | x | -3.5 | u | x
c1ccc(-c2nnc(NC3=NCCC3)o2)cc1 | 1.5 | 23.8µM* | -1.0% | -8.2 | -7.0% | -2.5%
CCn1cc(C(=O)NCCc2ccc(Cl)cc2)c(=O)c2cc(S(=O)(=O)N(C)C3CCCCC3)ccc21 | x | x | x | x | -2.0% | x
COc1ccc(NC2=CC(c3ccc(OC)cc3)N(c3ccc(OC)cc3)C2=O)cc1 (centres undefined) | x | 23.8µM* | u | -10.7 | -27.1% | -4.1%
CCC(=O)N1c2ccc(S(=O)(=O)N3CCN(c4ccc([N+](=O)[O-])cc4)CC3)cc2CC1C (centres undefined) | -11.8 | -10.4% | x | -99.1* | -19.4% | 6.7%
O=C(O)CN1C(=O)/C(=C\c2ccccc2OCc2ccc(Cl)cc2Cl)SC1=S | -0.1 | 26.7µM* | x | -3.0 | u | -17.8%
CC(=O)[C@@H]1[C@@H]2C(=O)N(Cc3ccccc3)C(=O)[C@@H]2C2c3ccccc3C=CN21 (some centres undefined) | 0.8 | 18.9µM* | 4.9% | -15.5 | -4.0% | 12.3%
CCCCc1nn2c(=O)cc(COC(=O)c3cccc(OC)c3)nc2s1 | x | x | x | x | 3.3% | x
COc1ccc(C(CCNCc2ccccc2)c2ccc(F)cc2)cc1 (centres undefined) | -15.5 | -10.5% | 2.0% | -75.4* | -11.7% | -7.7%
CCC(Cc1ccccc1)NC(=O)Cn1ncc2ccsc2c1=O (centres undefined) | 6.8 | -11.4% | 1.1% | -110.0* | -12.6% | -3.6%
O=S(=O)(O)c1cc(O)c2ccc(Nc3ccccc3)cc2c1 | 0.8 | 10.6µM* | x | -1.9 | -22.7% | x
Cc1ccc(-c2cc(C(=O)N3CCN(c4ncccn4)CC3)c3cc(Br)ccc3n2)o1 | 11.5 | 6.7µM* | 3.0% | 3.7 | 16.3% | 65.0%
COc1cc(CN2CCc3c([nH]c4ccccc34)C2)cc(OC)c1 | -4.5 | 8.44µM* | x | 7.9 | 50.1µM* | 1.0%
O=C(CSc1nnnn1-c1ccc(F)cc1)NC1CCCCC1 | 2.7 | 26.7µM* | 1.8% | -8.9 | u | -3.2%
COc1ccc(-n2cc(C(=O)NC(C)c3ccccc3)c3ccccc3c2=O)cc1 (centres undefined) | x | x | x | x | 7.4% | x
CCc1ccc2nc(SCC(=O)N3CC(=O)Nc4ccccc43)c(C#N)cc2c1 | 1.0 | 21.2µM* | -2.4% | -32.5 | u | 12.8%
O=C(NC1CCCCC1)Oc1ccccc1 | 17.8 | -3.7% | -0.7% | 17.3 | -8.7% | x
CC(C)c1ccc(COc2ccc(C(=O)N3CCOCC3)cc2)cc1 | -5.7 | 0.5% | 5.5% | 1.5 | -11.8% | -7.0%
Cc1ccc(C)c(N2CCN(C(=O)C3CCCN(S(=O)(=O)c4ccc5c(c4)oc(=O)n5C)C3)CC2)c1 (centres undefined) | x | x | x | x | 2.7% | x
